# According to PubChem BioAssay (NCATS):
# Values without a mark were called inactive. Active and inactive are the calls of the source. The call rests on the fitted dose curve; in most records, active means well fitted inhibition curve with a large enough effect; inconclusive means small, poorly fitted or top-dose-only effect; inactive means no such curve, though single readings can be large or run the other way.
# Molecular target: Pyruvate kinase (Leishmania mexicana) (UniProt Q27686)
# Test: qHTS Validation Assay for Inhibitors of Leishmania Mexicana Pyruvate Kinase (AID 945);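 further: 0% = DMSO only neutral control wells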
# Conditions: purified L. mexicana pyruvate kinase, enzyme activity, E451W mutant enzyme; series mostly up to 57.5 µM; activity change, negative = inhibition: at the top concentration
# Source text: NIH Molecular Libraries Screening Centers Network [MLSCN]
# NIH Chemical Genomics Center [NCGC]
# PI names: Malcom Walkinshaw, Hugh Morgan and Linda Gilmore
# University of Edinburgh, Edinburgh, UK
# Species of Leishmania are responsible for a wide spectrum of diseases throughout the tropics and subtropics, ranging from self-healing ulcers to highly disfiguring lesions and serious, often lethal visceral diseases, such as kala-azar. In Leishmania spp. it has been shown that both sugar uptake and gluconeogenesis are necessary to synthesize sufficient hexose-phosphate required for the production of glycoconjugates and the intracellular polysaccharide mannan which are essential for both replication and virulence of the parasites. Therefore, most of the enzymes participating in glycolysis and gluconeogenesis are expected to be essential (Naderer et al., 2006). The assay described here targets pyruvate kinase from Leishmania mexicania (LmPYK) that was obtained as a highly purified preparation from the University of Edinburgh (E451W mutant was provided). A 1536 well assay protocol was set up and validated by screening the LOPAC library in triplicate as an eight point concentration-titration series using the qHTS platform developed at the NCGC.
# NCGC Assay Protocol Summary:
# Three uL of substrate mix (final concentrations, 50 mM imidazole pH 7.2, 50 mM KCl, 7 mM MgCl2, 0.5 mM PEP, 0.1 mM ADP, 0.01% Tween 20, 0.05% BSA) was dispensed into white solid medium binding Greiner 1536 well plates. 23 nL of compound were delivered by a pin tool and 1 uL of enzyme mix (final concentration, 0.2 nM LmPYK, 50 mM imidazole pH 7.2, 0.05% BSA) was added. Plates were covered with stainless steel gasket-lined lids and incubated at room temperature for 1 hour. Two uL of detection and kinase stop mix (PKLight, Lonza) was added, and luminescence read by a ViewLux (Perkin Elmer) at 2 second exposure/plate using 2x binning. Controls on each plate were as follows: column 1, sixteen-point titration (1:2 dilutions) in duplicate the LmPK activator LOPAC-C8145 beginning at 57 uM final concentration; column 2, sixteen-point titration (1:2 dilutions) in duplicate activator LOPAC-S4063 beginning at 57 uM final concentration; column 3, column 4 DMSO only. Data were normalized to the neutral control (column 3).
# Pyruvate kinase (Leishmania mexicana), sequence (Q27686 2-499 E452W): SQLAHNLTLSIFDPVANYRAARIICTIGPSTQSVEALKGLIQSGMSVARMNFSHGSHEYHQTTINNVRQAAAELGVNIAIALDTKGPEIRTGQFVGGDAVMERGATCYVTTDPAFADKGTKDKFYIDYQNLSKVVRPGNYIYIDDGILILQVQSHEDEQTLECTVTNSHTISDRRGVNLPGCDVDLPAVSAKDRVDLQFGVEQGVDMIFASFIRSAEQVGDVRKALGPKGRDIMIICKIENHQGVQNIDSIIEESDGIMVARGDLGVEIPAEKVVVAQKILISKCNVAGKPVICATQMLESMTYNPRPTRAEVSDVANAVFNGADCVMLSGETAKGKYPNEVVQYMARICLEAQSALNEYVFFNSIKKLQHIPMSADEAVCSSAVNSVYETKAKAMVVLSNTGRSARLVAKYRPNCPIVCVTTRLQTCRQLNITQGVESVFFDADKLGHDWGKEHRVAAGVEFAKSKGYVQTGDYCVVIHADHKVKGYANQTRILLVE
Structure (SMILES),"activity change, negative = inhibition",outcome
Clc1cccc(Cl)c1NC1=NCCN1,3.5%,
CCOC(=O)C1=C[C@@]2(CC)CCCN3CCc4c(n1c1ccccc41)[C@H]32,3.02%,
Nc1nc2c(ncn2COCCO)c(=O)[nH]1,9.54%,
NC(N)=NC(=O)c1nc(Cl)c(N)nc1N,-7.76%,
N[C@@H]1CONC1=O,,inactive
O=NN(CCCl)C(=O)NCCCl,5.84%,
O=c1[nH]cnc2[nH]ncc12,-6.53%,
OC(CN1CCC(Cc2ccc(F)cc2)CC1)c1ccc(Cl)cc1 (centres undefined),-2.96%,
Nc1ccc(S(=O)(=O)Nc2ccnn2-c2ccccc2)cc1,-5.41%,
NS(=O)(=O)c1cc2c(cc1Cl)NC=NS2(=O)=O,6.18%,
CN1CCN(CCCN2c3ccccc3Sc3ccc(C(F)(F)F)cc32)CC1,3.87%,
CCOC(=O)N1CCC(=C2c3ccc(Cl)cc3CCc3cccnc32)CC1,2.87%,
Cc1cnc(NC(=O)C2=C(O)c3ccccc3S(=O)(=O)N2C)s1,-13.8%,
NCCc1ccc(O)c(O)c1,6.45%,
Cc1cn[nH]c1,4.15%,
Cc1oncc1C(=O)Nc1ccc(C(F)(F)F)cc1,-12.2%,
CC(C)NCC(O)COc1ccc(COCCOC(C)C)cc1 (centres undefined),-8.16%,

Structure (SMILES),"activity change, negative = inhibition",outcome
Cc1[nH]c(=O)c(C#N)cc1-c1ccncc1,7.67%,
C1COC(NC(C2CC2)C2CC2)=N1,6.25%,
NC(=O)c1cnccn1,6.39%,
O=C1CCc2cc(OCCCCc3nnnn3C3CCCCC3)ccc2N1,3.34%,
NNCCc1ccccc1,-2.65%,
CCCCNc1cc(C(=O)O)cc(S(N)(=O)=O)c1Oc1ccccc1,3.95%,
Cn1cnc([N+](=O)[O-])c1Sc1ncnc2nc[nH]c12,4.82%,
NC[C@H](O)c1ccc(O)c(O)c1,,inactive
N=c1nc(N2CCCCC2)cc(N)n1O,-4.6%,
Cc1ccc(N(CC2=NCCN2)c2cccc(O)c2)cc1,-8.54%,
CNC[C@H](O)c1cccc(O)c1,-4.75%,
CC(=O)Oc1ccccc1C(=O)O,2.92%,
Cc1[nH]c(=O)c(C#N)cc1-c1ccc2nccn2c1,9.16%,
C[C@]12CCC(=O)C=C1CC[C@@H]1[C@@H]2[C@@H](O)C[C@@]2(C)[C@H]1CC[C@]2(O)C(=O)CO,-11.9%,
CCCC(CCC)C(=O)O,8.93%,
O=c1n(CCCN2CCN(c3cccc(Cl)c3)CC2)nc2ccccn12,5.62%,
CC(C)(Sc1ccc(CCN(CCCCC2CCCCC2)C(=O)NC2CCCCC2)cc1)C(=O)O,16.9%,
